Wnt act: Wnt/beta-catenin pathway activators, primary screen, cell-based, plate reader, single point | Wnt/beta-catenin reporter cell assay, activator | activation, % at 9.35 µM | 300,000 compounds, 1.2% hits; in the data active = activation above about 30%, passing the limit was not always enough;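 note: 0% = neutral control wells and 100% = positive control wells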
Dyrk1A ADPGlo: rat Dyrk1A kinase inhibitors, primary screen, biochemical, single point, plate reader | inhibition, % at 12.5 µM | ADP-Glo luminescence, NFATc1 peptide | Dual specificity tyrosine-phosphorylation-regulated kinase 1A (Rattus norvegicus), Q63470 | 310,000 compounds, 0.43% hits;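 note: plate controls were vehicle with enzyme for no effect and no enzyme for full effect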
GSIS activator: GLuc luminescence reporter in INS-1E cells, primary screen for activators of glucose-dependent secretion of insulin. INS-1E GLuc reporter insulin secretion, 2-3 h. activation, % at 16.6 µM. 370,000 compounds, 0.61% hits;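 active = lowest replicate activation of at least 40%, so every replicate reaches that level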;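 note: 0% = median of neutral control wells and 100% = median of IBMX positive control wells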
MITF TRPM1 HTS: activators of MITF-driven TRPM1 promoter reporter, primary screen, cell-based, SK-MEL-5, luciferase, single point | SK-MEL-5 TRPM1-promoter luciferase, 24 h; % of positive control, neutral wells = 0 | AID 588334, 2011 | 300,000 compounds, 0.75% hits | activation, % at 12.5 µM;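 active = mean activation of at least 80% with every replicate also reaching 80%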;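 note: 0% = neutral control wells and 100% = parthenolide positive control wells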
NSD2 HMT inh: NSD2 histone methyltransferase inhibitors, primary screen, biochemical, AlphaScreen, single concentration, set 2. inhibition, % at 12.5 µM. Histone-lysine N-methyltransferase NSD2 (Homo sapiens), O96028. 310,000 compounds, 0.54% hits. NSD2 peptide methylation, 120 min
Target sequence (O96028 whole entry, looked up): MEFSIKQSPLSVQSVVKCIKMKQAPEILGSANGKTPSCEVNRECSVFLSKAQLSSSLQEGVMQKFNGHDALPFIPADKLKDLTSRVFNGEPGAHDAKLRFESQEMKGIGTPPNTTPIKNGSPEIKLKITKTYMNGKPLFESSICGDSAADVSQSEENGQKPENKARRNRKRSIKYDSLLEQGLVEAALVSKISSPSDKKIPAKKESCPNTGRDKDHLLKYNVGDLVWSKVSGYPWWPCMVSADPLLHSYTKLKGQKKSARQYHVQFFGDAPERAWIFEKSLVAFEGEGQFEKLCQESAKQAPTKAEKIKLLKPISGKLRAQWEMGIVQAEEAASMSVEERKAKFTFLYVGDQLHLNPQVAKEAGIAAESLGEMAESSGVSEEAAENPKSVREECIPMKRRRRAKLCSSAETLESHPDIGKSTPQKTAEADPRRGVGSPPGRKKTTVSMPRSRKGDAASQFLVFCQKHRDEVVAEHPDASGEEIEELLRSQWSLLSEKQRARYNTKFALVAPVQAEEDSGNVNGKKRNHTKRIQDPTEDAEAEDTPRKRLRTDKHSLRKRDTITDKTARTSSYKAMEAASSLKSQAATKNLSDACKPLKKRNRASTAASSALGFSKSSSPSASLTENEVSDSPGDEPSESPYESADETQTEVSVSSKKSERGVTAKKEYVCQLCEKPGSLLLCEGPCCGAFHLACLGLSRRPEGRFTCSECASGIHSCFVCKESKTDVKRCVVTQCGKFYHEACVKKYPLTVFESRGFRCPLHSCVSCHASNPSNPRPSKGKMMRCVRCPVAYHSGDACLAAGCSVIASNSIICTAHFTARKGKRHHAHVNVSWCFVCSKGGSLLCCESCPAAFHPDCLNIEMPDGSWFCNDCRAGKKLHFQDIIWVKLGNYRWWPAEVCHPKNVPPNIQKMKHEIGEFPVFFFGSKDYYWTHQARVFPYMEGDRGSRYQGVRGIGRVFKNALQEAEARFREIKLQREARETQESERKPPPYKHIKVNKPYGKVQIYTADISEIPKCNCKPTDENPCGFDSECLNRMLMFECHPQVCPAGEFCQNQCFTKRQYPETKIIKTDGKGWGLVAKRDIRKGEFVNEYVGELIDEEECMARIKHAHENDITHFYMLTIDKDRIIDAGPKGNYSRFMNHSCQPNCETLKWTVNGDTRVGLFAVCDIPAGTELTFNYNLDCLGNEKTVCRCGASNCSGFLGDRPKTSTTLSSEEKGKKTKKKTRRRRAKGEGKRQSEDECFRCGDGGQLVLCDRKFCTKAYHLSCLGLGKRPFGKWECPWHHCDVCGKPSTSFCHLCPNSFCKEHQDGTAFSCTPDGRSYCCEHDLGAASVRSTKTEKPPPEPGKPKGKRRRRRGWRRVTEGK
miR122 inh: miR-122 Renilla sensor signal increase in Huh7, primary screen, miR-122 inhibitor project, cell-based, single point, plate reader; Huh7 miR-122 Renilla luciferase sensor, 48 h; neutral wells = 0, positive control = 100; activation (reporter increase), % at 12.5 µM; 340,000 compounds, 0.3% hits;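 active = mean replicate activation score at least 90 and every replicate individually at or above 90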;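 note: higher luciferase means less miR-122 activity so hits act as miR-122 inhibitors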
An asterisk follows results filed as active; nt = not tested or not shown; [ ] = another dose, or the depositor's remark. Hits are enriched below; roughly 2.4% of the tested compounds scored in any of these assays. Cut-off read from the data, not from the text of the source, unless noted: active = inhibition above about 50%; inactive = the rest.

SMILES | Wnt act | Dyrk1A ADPGlo | GSIS activator | MITF TRPM1 HTS | NSD2 HMT inh | miR122 inh
C/C(=N\NC(=O)c1ccc2ccccc2c1)c1cccs1 | 41.5* | -2.6 | 11.2 | 38.4 | 0.4 | -6.3
CO[C@@H]1CN(C)C(=O)c2cc(NS(=O)(=O)c3ccccc3)ccc2OC[C@H](C)N(Cc2nccs2)C[C@@H]1C | nt | nt | -13.3 | nt | nt | nt
CCCNC(=O)N1CC2(C1)CN(C(=O)CC1CC1)[C@H](CO)c1c2c2ccc(OC)cc2n1C | nt | nt | 4.6 | nt | nt | nt
Cc1[nH][nH]c(=O)c1C(c1c(C)[nH][nH]c1=O)c1cn(Cc2ccc(F)cc2)c2ccccc12 | nt | 8.3 | nt | -20.3 | 88.1* | 13.7
C=CCc1ccccc1OCC(=O)O | 33.6* | -6.3 | -4.7 | -11.0 | nt | nt
CC(=O)Nc1nc2ccc(-c3nc4ccccc4o3)cc2s1 | 79.5* | -3.1 | nt | 18.0 | -63.7 | 0.4
O=S(=O)(N[C@H]1CC[C@H](CCn2cc(-c3ccccc3F)nn2)O[C@@H]1CO)c1ccc(F)cc1 | nt | nt | -5.2 | nt | nt | nt
CC(=O)c1ccc2oc3ccccc3c(=O)c2c1 | 11.1 | 5.0 | 3.5 | 80.2* | nt | -3.9
Cc1nc2ccc(-c3nc4ccccc4o3)cc2[nH]1 | nt | -4.3 | nt | 59.4 | 0.6 | -6.6
CCN1CCN(C(=S)Nc2ccsc2C(=O)OC)CC1 | 2.8 | -2.4 | -0.2 | -11.0 | 4.0 | -6.1
Cc1csc(NC(=O)c2sccc2C)n1 | 47.7* | 9.6 | 20.3 | 30.3 | 25.7 | -3.7
CCOc1ncccc1C(=O)NCc1cccc(OC)c1 | nt | 0.2 | 87.6* | 7.2 | -1.6 | -3.9
CO[C@H]1CN(C)C(=O)c2cc(NC(C)=O)ccc2OC[C@H](C)N(C(=O)c2ccc(F)cc2)C[C@@H]1C | nt | nt | -6.2 | nt | nt | nt
Cc1ccc(S(=O)(=O)N2CCN(c3nc(CN4CCOCC4)nc4sc(C)c(C)c34)CC2)c(C)c1 | nt | nt | nt | nt | 7.7 | nt
Cc1ccc(NS(=O)(=O)c2ccc(-n3cccn3)cc2)cc1C | 1.1 | -6.2 | 11.9 | -4.4 | -2.9 | 65.0
O=C(Nc1ccccc1C(=O)O)c1ccc(NC(=O)C2CC2)cc1 | 4.0 | nt | -2.3 | 3.5 | 0.0 | -0.5
Cc1ccc2[nH]c(=O)c(CN(CCc3ccccc3)C(c3nnnn3Cc3ccco3)C(C)C)cc2c1 (stereo not drawn) | 35.9* | 1.9 | -4.1 | -5.6 | 9.1 | 0.6
C[C@@H]1CN([C@@H](C)CO)C(=O)c2cccc(NC(=O)c3ccc(-c4nccs4)cc3)c2O[C@H]1CN(C)C(=O)Nc1ccc(C(F)(F)F)cc1 | nt | nt | -16.5 | nt | nt | -2.1[16.7 µM]
Cc1cc(=O)n2cc(-c3ccccc3)nc2[nH]1 | nt | 2.8 | nt | nt | -1.0 | nt
CCOC(=O)c1nnn(CC(=O)NC(=O)Nc2cccc(CC)c2)c1C(=O)OCC | 35.9* | 2.7 | -23.5 | 3.7 | -0.6 | -1.1
COc1ccc(CNC(=O)C[C@@H]2C[C@@H]3c4cc(NC(=O)C5CCC5)ccc4O[C@@H]3[C@H](CO)O2)cc1 | nt | nt | 4.6 | nt | nt | 31.2[16.7 µM]
COc1ccc2c3c(n(C)c2c1)[C@H](CO)N(C(=O)NC(C)C)CC31CN(C(C)=O)C1 | nt | nt | 12.9 | nt | nt | nt
CC(=O)Nc1ccc(C(=O)COC(=O)c2c(C)noc2C)c(F)c1 | 7.8 | 0.7 | 19.0 | nt | 0.6 | -5.8
CC(C)Oc1cccc(C(=O)Nc2ccc(Br)cc2F)c1 | -2.1 | -0.7 | 9.4 | 101.2* | 7.1 | nt
Cc1noc(C)c1S(=O)(=O)Nc1ccc2c(c1)CC(=O)N([C@H](C)CO)C[C@@H](C)[C@@H](CN(C)Cc1ccc(C(=O)Nc3ccccc3N)cc1)O2 | nt | nt | 5.4 | nt | nt | nt
COc1ccc(/C=C/C(=O)NC(=S)Nc2ccc(S(N)(=O)=O)cc2)cc1OC | -0.1 | -1.0 | 44.1* | -7.5 | -0.2 | -10.1
CC(=O)c1c(C)[nH]c(C(=O)Nc2ccc(C)c(S(=O)(=O)Nc3ccc(C)cc3C)c2)c1C | -1.0 | -2.7 | -5.7 | -15.8 | nt | 166.0*

Screening data from PubChem.
